According to PubChem BioAssay AID493169 (National Center for Advancing Translational Sciences (NCATS), 2011):
Results filed as inconclusive are left out. A number with no mark means an inactive call. Active and inactive are the calls of the source. Calls follow the shape of the dose curve; as a rule, active = well fitted inhibition curve with a large enough effect; inconclusive = small, poorly fitted or top-dose-only effect; inactive = flat fitted curve, though single readings scatter.

Assay: CHOP2 Reporter Counterscreen Assay for Inhibitors of Ubiquitin-specific Protease USP2a;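 also: activated enterokinase alone at 50 pM in a cell-free format rather than USP2a or CHOP2; nearly all actives have a fitted effect of over 55% in size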
Conditions: purified enterokinase, fluorogenic substrate, 485/531 nm; series mostly up to 38.3 µM; activity change, negative = inhibition: at the top concentration
How it was run: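 Cell-free counterscreen with pre-activated enterokinase alone (50 pM final) in 20mM Tris-HCl pH 8.0, 2mM CaCl2, 2mM beta-mercaptoethanol, 0.05% CHAPS; compound preincubation 30 min RT, reporter substrate 25nM final, fluorescence read after 10 min (Ex 485/Em 531).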
% is scaled to controls: 0 for no effect and ±100 for the full control effect; potency is read from the fitted curve at half-maximal effect.

SMILES	Potency	activity change, negative = inhibition
O=C(Cc1cccs1)Nc1ccc(S(=O)(=O)N2CCCCC2)cc1	7.94 µM (active)	–
COc1cc(NC(=O)COC(=O)CSc2ccccc2F)c(C)cc1[N+](=O)[O-]	–	-22.9%
O=C(COC(=O)c1ccc(F)c(S(=O)(=O)N2CCOCC2)c1)c1ccccc1	–	0.0433%
COc1ccc2[nH]c(=O)c(CN(Cc3ccco3)Cc3nnnn3Cc3ccccc3)cc2c1	–	0.775%
CCOc1ccc(C(=O)c2ccc(OCC)c(N)c2)cc1N	–	-1.26%
Cc1nn(C)cc1CNC(=O)c1ccc(Br)o1	–	-1.24%
Cc1cc(=O)oc(C)c1C(=O)NCCc1ccccc1	–	1.21%
COCCCNCCCOc1ccc(C)cc1Br	–	6.77%
CN1CCN(CCCCOc2ccc(F)cc2)CC1	–	0.243%
O=c1oc2ccccc2n1Cn1c(=O)oc2ccccc21	–	-0.0721%
O=C(CSc1nc(N2CCCCC2)nc(N2CCCCC2)n1)N1CCN(c2ccccc2)CC1	–	0.634%
Cc1ccc(NC(=O)CS(=O)CC(=O)Nc2ccc(N3CCOCC3)cc2)cc1Cl (stereo not drawn)	–	-25.4%
Cc1n[nH]c(C)c1S(=O)(=O)N1CCCC(C(=O)NC2CCCc3ccccc32)C1 (stereo not drawn)	–	0.0618%
COc1ccccc1N1CCN(c2cc(C)nc3nc(C)nn23)CC1	–	2.05%
CC(=O)Nc1ccc(Nc2cc(C)nc(Nc3ccc(NC(C)=O)cc3)n2)cc1	–	-3.67%
O=C(Nc1cccc(Cl)c1)Nc1nnc(CC2=CCCCC2)s1	–	2.28%
CCO[C@H]1OC(C(=O)N2CCCCCCC2)=C[C@@H](c2ccc(C(F)(F)F)cc2)[C@@H]1CCCO	–	-1.04%
Cc1ccc(S(=O)(=O)N2CCOCC2)cc1NC(=O)CN1C(=O)NC(C)(c2ccc(Cl)cc2Cl)C1=O (stereo not drawn)	–	-0.725%
